Among the data in PubChem BioAssay (NCATS) are outcome, Potency and activity, negative = cell killing values, retold here.

Each structure is given as a SMILES string. Records with an inconclusive call do not appear. Values without a mark were called inactive. The source made the active and inactive calls. The call rests on the fitted dose curve; in most records, active means well fitted curve in the direction sought with a large enough effect; inconclusive means small, poorly fitted or top-dose-only effect, or another doubt; inactive means no such curve, though single readings can be large; an effect the other way counts as inactive or inconclusive.

For assay [1], the system named is NIH3T3. Nature of the assay: qHTS assay to identify novel small-molecules to repurpose for Merkel cell carcinoma treatment (AID 1296009). Further: nearly all actives have a fitted effect of over 60% in size. Further: potency means the concentration at half of the fitted maximal effect. As to conditions: MCC and control cell lines, CellTiter-Glo viability, 72 h; at 44.8 µM (top of the series) unless noted. Put shortly:
(§1)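 Cell viability measured by CellTiter-Glo following 72 hr compound treatment at 37 degree celsius, with NPC and MIPE libraries tested in 8- and 11-point concentration series.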
On the technique in general: qHTS replaces the single test concentration by a dilution series.

Assay [2] relates to C33A. Briefly: Primary qHTS to identify gynecologic anti-cancer compounds using libraries of approved drugs and bioactive compounds (AID 1345084). Further: nearly all actives have a fitted effect of over 55% in size. Further: potency means the concentration at half of the fitted maximal effect. As to conditions: Gynecologic cancer cell panel viability, ATPlite luminescence, 48 h; series mostly up to 57.5 µM. A digest of the protocol:
(§2)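 ATP-based viability (ATPlite), 1,000 cells/well, 16 h pre-incubation, 48 h compound at 37 C, 5% CO2, 15 min RT before read.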

The subject of assay [3] is CAOV3. The description is as above. As to conditions: Gynecologic cancer cell panel viability, ATPlite luminescence, 48 h; series mostly up to 57.5 µM. Put shortly: as §2
On the technique in general: Cellular ATP, detected with luciferase, serves as a proxy for viable cell number.

Assay [4] deals with CASKI. The assay is described as above. As to conditions: Gynecologic cancer cell panel viability, ATPlite luminescence, 48 h; series mostly up to 57.5 µM. Put shortly:
as §2

Assay [5] has as its system Es-2. The description is as above. The conditions noted are these: Gynecologic cancer cell panel viability, ATPlite luminescence, 48 h; series mostly up to 57.5 µM. A digest of the protocol: as §2
Assay [6] has as its system HeLa. The description is as above. The conditions noted are these: Gynecologic cancer cell panel viability, ATPlite luminescence, 48 h; series mostly up to 57.5 µM. Put shortly: as §2
In assay [7] the test system is Hek293T. The assay is described as above. As to conditions: Gynecologic cancer cell panel viability, ATPlite luminescence, 48 h, control line for the selectivity index; series mostly up to 57.5 µM. A digest of the protocol:
as §2

Assay [8] concerns JEG-3. Described as above. As to conditions: Gynecologic cancer cell panel viability, ATPlite luminescence, 48 h; series mostly up to 57.5 µM. A digest of the protocol: as §2
Assay [9] deals with OV90. Described as above. As to conditions: Gynecologic cancer cell panel viability, ATPlite luminescence, 48 h; series mostly up to 57.5 µM. A digest of the protocol:
as §2

Assay [10] has as its system PA-1. The description is as above. As to conditions: Gynecologic cancer cell panel viability, ATPlite luminescence, 48 h; series mostly up to 57.5 µM. A digest of the protocol:
as §2

For assay [11], the system named is SKOV3. The assay is described as above. The conditions noted are these: Gynecologic cancer cell panel viability, ATPlite luminescence, 48 h; series mostly up to 57.5 µM. A digest of the protocol: as §2
The test system of assay [12] is Tov-21-G. Described as above. The conditions noted are these: Gynecologic cancer cell panel viability, ATPlite luminescence, 48 h; series mostly up to 57.5 µM. A digest of the protocol: as §2
Assay [13] concerns Tov112D. Described as above. As to conditions: Gynecologic cancer cell panel viability, ATPlite luminescence, 48 h; series mostly up to 57.5 µM. A digest of the protocol:
as §2

The nature of assay [14]: Drug repurposing screens with cells derived from glioblastoma tumor samples (AID 1345199). Further: nearly all actives have a fitted effect of over 40% in size. The conditions noted are these: GBM patient neurospheres viability, ATP luminescence, 48 h. A digest of the protocol:
(§3)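 Primary testing used CD133+ neurospheres from four GBM patients, seven concentrations, 48 h exposure and ATP-based viability; confirmation added three slower-growing patient lines.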

Assay [15] has as its system MKL-1. Briefly: qHTS assay to identify novel small-molecules to repurpose for Merkel cell carcinoma treatment (AID 1296009). Further: nearly all actives have a fitted effect of over 60% in size. Further: potency means the concentration at half of the fitted maximal effect. As to conditions: MCC and control cell lines, CellTiter-Glo viability, 72 h; series mostly up to 46 µM. A digest of the protocol: as §1
In assay [16] the test system is MKL-2. The assay is described as above. The conditions noted are these: MCC and control cell lines, CellTiter-Glo viability, 72 h; series mostly up to 46 µM. Put shortly:
as §1

The subject of assay [17] is astro. Nature of the assay: Drug repurposing screens with cells derived from glioblastoma tumor samples (AID 1345199). Further: nearly all actives have a fitted effect of over 40% in size. The conditions noted are these: viability, ATP luminescence, 48 h; series mostly up to 45.9 µM. A digest of the protocol:
as §3

Assay [18] relates to WaGa. Briefly: qHTS assay to identify novel small-molecules to repurpose for Merkel cell carcinoma treatment (AID 1296009). Further: nearly all actives have a fitted effect of over 60% in size. Further: potency means the concentration at half of the fitted maximal effect. The conditions noted are these: MCC and control cell lines, CellTiter-Glo viability, 72 h; series mostly up to 46 µM. A digest of the protocol: as §1
[19] abbreviates: at 45.9 µM (top of the series), tumour line B.
Setting [20] is: at 45.9 µM (top of the series), tumour line D.
Where [21] appears, read: at 46 µM (top of the series), tumour line A.
The mark [22] stands for this setting: at 46.1 µM (top of the series), tumour line C.
On the % scale 0 is the no-effect control and ±100 the full control effect.

`CCNc1nc2c(ncn2[C@H]2C[C@H](O)[C@@H](CO)O2)c(=O)[nH]1`: in [1], the result was inactive. In addition, the Potency result in assay [2], in [3], in [4], in assay [5], in assay [6] and in [7] was “inactive” throughout. For the same compound, the Potency entry in [8], in assay [9], in [10], in [11], in [12] and in assay [13] was “inactive” each time.
As for `O=C(O)CC1CC(c2ccccc2)=NO1` (stereo not drawn), the Potency entry in assay [2], in assay [3], in [4], in [5], in assay [6] and in [7] was “inactive” in each case. In addition, the Potency entry in assay [8], in assay [9], in [10], in assay [11], in assay [12] and in assay [13] was “inactive” throughout.
Regarding `CC1(C)S[C@@H]2[C@H](NC(=O)[C@H](NC(=O)N3CCN(S(C)(=O)=O)C3=O)c3ccccc3)C(=O)N2[C@H]1C(=O)O`, the result in assay [1] was inactive. Further, the Potency entry in [2], in assay [4], in assay [5], in assay [6], in assay [7] and in assay [8] was “inactive” throughout. The Potency entry in assay [9], in [10], in [12] and in assay [13] was “inactive” in each case. For the same compound, the activity, negative = cell killing in [14] (setting [19]) is -6.53%; in [14] (setting [20]) it was -7.16%; in assay [14] (setting [21]) it was -8.92%; in assay [14] (setting [22]), -22.9%.
On to `COC(=O)C1=C(C)NC(C)=C(C(=O)OCC(C)=O)C1c1ccccc1[N+](=O)[O-]` (stereo not drawn), for which the Potency in [15] was 21.1 µM (active); in assay [16], 10.6 µM (active). Further, the Potency entry in assay [2], in assay [4], in assay [5], in assay [7], in assay [8] and in assay [9] was “inactive” each time. For the same compound, the Potency result in assay [10], in assay [11], in [12] and in assay [13] was “inactive” each time.
For the compound `O=c1cc(-c2ccccc2)oc2ccccc12`, in [15], the Potency result is “inactive”. Moreover, the Potency in assay [6] was 15.8 µM (active); in assay [11] it was 31.6 µM (active).
As for `CCNC(=O)[C@H]1O[C@@H](n2cnc3c(N)nc(NCCc4ccc(CCC(=O)O)cc4)nc32)[C@H](O)[C@@H]1O`, the Potency result in assay [2], in assay [4], in assay [5], in [6], in assay [7] and in assay [8] was “inactive” each time. For the same compound, the Potency result in [9], in assay [10], in [11], in assay [12] and in assay [13] was “inactive” each time.
On to `O=C(Nc1ccc2[nH]ncc2c1)C1CCC1`, for which the Potency result in assay [2], in assay [4], in assay [5], in [6], in assay [7] and in assay [8] was “inactive” each time. Besides, the Potency result in assay [9], in [10], in assay [11], in assay [12] and in assay [13] was “inactive” each time.
For `CC1(C)S[C@@H]2[C@H](NC(=O)[C@H](N)c3ccc(O)cc3)C(=O)N2[C@H]1C(=O)O`, in [1], the outcome was inactive. For the same compound, the Potency result in assay [4], in assay [5], in assay [6], in [7], in assay [8] and in assay [9] was “inactive” each time. Also, the Potency result in [10], in [11], in assay [12], in assay [13] and in assay [17] was “inactive” throughout. Moreover, the activity, negative = cell killing is 2.03% in assay [14] (setting [19]), 3.17% in assay [14] (setting [20]), -16.6% in [14] (setting [21]) and -0.658% in assay [14] (setting [22]).
As to `O=[N+]([O-])c1ccc(CNc2nc(NCc3cccc(C(F)(F)F)c3)nc3nc[nH]c23)cc1`, the outcome in assay [1] was inactive. Further, the Potency result in assay [2], in assay [3], in assay [4], in assay [5], in assay [6] and in assay [7] was “inactive” in each case. The Potency entry in assay [8], in assay [10], in assay [11], in assay [12] and in [13] was “inactive” each time.
As to `O=C1CN(/N=C/c2ccc([N+](=O)[O-])o2)C(=O)N1`, in assay [1], the compound was called inactive. For the same compound, the values for the Potency in assay [18] and in [11] were 23.7 µM (active) and 22.4 µM (active), respectively. The Potency entry in [2], in assay [3], in assay [4], in [5], in assay [6] and in [10] was “inactive” throughout. Also, the Potency entry in [12], in assay [13] and in [17] was “inactive” in each case. In addition, the activity, negative = cell killing in assay [14] (setting [19]) is -5.05%; in [14] (setting [20]) it was -3.4%; in [14] (setting [21]) it was -24.2%; in assay [14] (setting [22]) it was -8.71%.
In the case of `COc1cc(/C=C/C(=O)N2CCN(CC(=O)N3CCCC3)CC2)cc(OC)c1OC`, the call in assay [1] was inactive. Further, the Potency entry in assay [2], in [4], in assay [5], in assay [6], in [7] and in assay [8] was “inactive” throughout. Besides, the Potency entry in [9], in assay [10], in [12] and in [13] was “inactive” throughout. Further, the activity, negative = cell killing in assay [14] (setting [19]) was -11%; in [14] (setting [20]), -1.45%; in assay [14] (setting [21]), -40.7%; in assay [14] (setting [22]), -18.6%.
`NS(=O)(=O)c1ccc(-n2nc(C(F)(F)F)cc2-c2ccc(Cl)cc2)cc1`: the Potency entry in assay [2], in assay [3], in [4], in assay [5], in assay [6] and in assay [7] was “inactive” each time. The Potency entry in assay [8], in [9], in [10], in assay [11], in [12] and in assay [13] was “inactive” throughout.
With `O=C(O)[C@H](CC(=O)N1C[C@H]2CCCC[C@H]2C1)Cc1ccccc1`, the Potency entry in assay [2], in assay [4], in assay [5], in assay [6], in assay [7] and in assay [8] was “inactive” in each case. For the same compound, the Potency entry in assay [9], in assay [10], in assay [11], in assay [12], in [13] and in [17] was “inactive” in each case. Besides, the activity, negative = cell killing is -13.2% in [14] (setting [19]), -11.7% in assay [14] (setting [20]), -25.9% in assay [14] (setting [21]) and -20.5% in assay [14] (setting [22]).
As for `O=C(Nc1ccc2c(c1)CCN(Cc1ncn[nH]1)C2)c1ccccc1-c1ccc(C(F)(F)F)cc1`, the Potency result in [3] was “inactive”.
`CCCCC[C@H](O)/C=C/[C@@H]1[C@@H](C/C=C\CCCC(=O)O)[C@@H](O)C[C@H]1O`: the activity, negative = cell killing was -5.83% in assay [14] (at 20 µM (top of the series), tumour line C); 0.321% in assay [14] (at 21.2 µM (top of the series), tumour line B); -15.4% in assay [14] (at 21.2 µM (top of the series), tumour line D).
